CYP2C9 inhib: inhibitors of human CYP2C9 | P11712 | CYP2C9 Supersomes, luciferin-H conversion, luminescence | inhibition, % at 5 µM | hit rate 20% among 96,000;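 active means blocking of liver enzyme CYP2C9 beyond about 50% at 5 µM, limit read from the data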
PostGolgi yeast: growth inhibition of a yeast mutant, post-Golgi transport screen. post-Golgi transport phenotypic cell assay. inhibition, % at 10 µM. hit rate 0.9% among 98,000;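 further: yeast cells grown in 1536-well plates; yeast grown about 18 h at 30C before absorbance read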
CYP2C19 inh: blocks human cytochrome P450 2C19 | P33261 | CYP2C19 Supersomes, luciferin-H EGE luminescence, 30 min | inhibition, % at 5 µM | hit rate 21% among 96,000 | AID 778;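 active means CYP2C19 inhibition above a set limit at 5 µM in the primary screen, cut at about 50% in these data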;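 further: plate controls were negative control wells for no effect and 2.5 mM tranylcypromine positive control for full effect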
Target sequence (P33261 whole entry, looked up): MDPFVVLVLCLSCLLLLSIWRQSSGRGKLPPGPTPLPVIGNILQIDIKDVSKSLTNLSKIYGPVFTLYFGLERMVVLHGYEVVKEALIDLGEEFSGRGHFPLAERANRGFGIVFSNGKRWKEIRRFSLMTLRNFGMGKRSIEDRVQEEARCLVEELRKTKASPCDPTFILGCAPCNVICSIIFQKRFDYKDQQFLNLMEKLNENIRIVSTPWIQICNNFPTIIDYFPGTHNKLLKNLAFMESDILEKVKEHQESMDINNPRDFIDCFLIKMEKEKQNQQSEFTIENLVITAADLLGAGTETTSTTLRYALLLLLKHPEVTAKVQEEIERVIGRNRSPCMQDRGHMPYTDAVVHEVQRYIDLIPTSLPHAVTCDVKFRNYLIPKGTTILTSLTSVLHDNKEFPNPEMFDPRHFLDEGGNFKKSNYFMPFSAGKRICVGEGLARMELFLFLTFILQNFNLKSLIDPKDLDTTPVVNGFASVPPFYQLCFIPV
CYP2C9 activ: increases human cytochrome P450 2C9 activity | P11712 | activation factor at 5 µM | recombinant CYP2C9, luciferin-H conversion, luminescence; stronger effect = higher value; factor 1 = untreated enzyme, 0 = blocked | AID 1024 | hit rate 1.4% among 96,000;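 active means activation factor of 2 or more for CYP2C9 at a 5 µM dose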;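 further: 0 = sulfaphenazole-blocked wells and 1 = vehicle-only wells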
PostGolgi ctrl: growth of the yeast control strain, post-Golgi counter-screen. efflux-deficient yeast background strain, growth absorbance A615, 16 h. inhibition, % at 10 µM. hit rate 5% among 98,000. AID 738
CYP2C19 activ: increases human CYP2C19 enzyme activity; 96,000 tested, under 10 active; recombinant CYP2C19, luciferin-H EGE luminescence; stronger effect = higher value; 0 = fully inhibited enzyme, 1 = untreated enzyme; activation factor at 5 µM; P33261;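 active means activation factor of at least 2 at 5 µM in the primary screen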;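 further: 0 = wells with 2.5 mM tranylcypromine and 1 = vehicle-only wells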
Starred values were filed as active, the others as inactive. In the library only some 32% were active in any assay of this set; here they are far more common. Unless noted, no stated cut-off is given here; in the data, active means inhibition above about 30%; inactive means the rest.

SMILES	CYP2C9 inhib	PostGolgi yeast	CYP2C19 inh	CYP2C9 activ	PostGolgi ctrl	CYP2C19 activ
O=C(Nc1ccccc1C(=O)NC(Cc1c[nH]c2ccccc12)C(=O)O)c1ccco1 (stereo not drawn)	21.8	2.8	-10.4	0.8	-10.2	1.1
O=C(O)Cn1nnc(-c2cccs2)n1	-2.3	9.9	-2.7	1	3.9	1
CCOc1cc2c3c(c1)C1(C(=O)N3C(C)(C)C=C2C)C(C#N)=C(N)Oc2cc(O)ccc21 (stereo not drawn)	56.2*	-2.8	34.6	0.4	10.3	0.7
COc1ccc(S(=O)(=O)N(C)CC(=O)N2CCN(c3ccc(F)cc3)CC2)cc1OC	-62.4	-7.2	10.9	1.6	3.3	0.9
COC(=O)c1cc(OC)c(OC)cc1NC(=O)c1ccc(C)o1	49.2	-9.7	42.6	0.5	20.1	0.6
CC1CCCC(C)N1CC(C)(C)NS(=O)(=O)c1ccc(Cl)cc1 (stereo not drawn)	16.6	4.2	84.3*	0.8	4.9	0.2
CC(=O)Nc1ccccc1-c1nn[nH]n1	-2.2	-0.8	3.7	1	11.7	1
Cn1ncc(N=Cc2ccc([N+](=O)[O-])cc2)c1C(=O)N1CCOCC1	-33.1	7.2	-26.2	1.3	-0.2	1.3
O=C1NC(=S)N/C1=C/c1cc([N+](=O)[O-])ccc1O	32.6	4.0	4.2	0.7	0.6	1
CCNCCNC(=O)c1c(O)c2c([nH]c1=O)CCCC2	-3.7	-6.0	1.2	1	-8.2	1
Cc1ccc(N)cc1CN1CCCC1=O	7.0	-0.6	11.1	0.9	20.9	0.9
c1ccc(-c2nnc(SCc3nc4ccccc4[nH]3)n2Cc2ccco2)nc1	89.8*	-1.0	51.3*	0.1	6.1	0.5
Cc1nc2ccc(NC(=O)c3cccs3)cc2c(=O)n1Cc1ccc(Cl)cc1	68.5*	-2.7	79.0*	0.3	32.4*	0.2
CCOc1ccc(-c2n[nH]c(C)c2Oc2ccccc2OC)c(O)c1	89.3*	4.0	98.8*	0.1	5.4	0
c1ccc(-c2nnc(N3CCN(c4ccccn4)CC3)c3ccccc23)cc1	-31.1	8.0	67.5*	1.3	68.7*	0.3
CCC1CCCCN1C(=O)CSc1nnc(CNC(=O)COc2ccc(Cl)cc2)o1 (stereo not drawn)	61.7*	-2.7	45.3	0.4	3.9	0.5
CN(C)c1ccc(C2OC(=O)C3(CCCC3)C(=O)C2(C)C)cc1 (stereo not drawn)	-8.0	-0.2	15.6	1.1	-1.8	0.8
COc1ccc(F)cc1S(=O)(=O)Nc1ccc(C)cc1	56.9*	2.6	40.4	0.4	10.3	0.6
O=C(CSc1nnc(COc2ccc(F)cc2)o1)N1c2ccccc2CCc2ccccc21	95.5*	0.9	83.4*	0	18.4	0.2
COc1ccc(/C=C2\CCc3ccccc3C2=O)cc1Cn1nc(C)cc1C	53.3*	-7.3	90.2*	0.5	22.5	0.1
CCN(Cc1ccccc1)S(=O)(=O)c1ccc(S(=O)(=O)N2CCN(CCC#N)CC2)cc1	-2.7	4.6	-25.5	1	7.2	1.3
COCCN1Cc2cccc(C(=O)Nc3ccc(C)c(C)c3)c2C1=O	40.9	8.1	3.0	0.6	24.8	1
Nc1c(S(=O)(=O)c2cc(Cl)ccc2Cl)c2nc3ccccc3nc2n1CCN1CCOCC1	96.3*	1.4	79.0*	0	18.3	0.2
CC1=C(C(=O)NCc2ccccn2)C2(CCC(C)CC2)OC1=O (stereo not drawn)	11.9	-6.7	76.7*	0.9	-5.3	0.2
COc1ccc(NC(C#N)c2ccc(OC)cc2)cc1 (stereo not drawn)	11.7	15.5	12.9	0.9	12.7	0.9
SMILES	CYP2C9 inhib	PostGolgi yeast	CYP2C19 inh	CYP2C9 activ	PostGolgi ctrl	CYP2C19 activ
O=C(Nc1cccc(C(F)(F)F)c1)N1CCC(c2nc(-c3ccc(F)cc3)no2)CC1	56.1*	0.9	41.3	0.4	69.6*	0.6
O=C(CSc1cn(CCNC(=O)c2cccs2)c2ccccc12)NC1CCCC1	82.4*	-7.5	68.6*	0.2	9.5	0.3
c1cc2c(c(NCc3ccncc3)c1)CCCC2	82.1*	11.7	97.4*	0.2	17.4	0
Cc1ccc(-n2nnnc2SCC(=O)N2c3ccccc3NC(=O)C2(C)C)cc1	12.8	-4.3	11.3	0.9	2.5	0.9
Cc1ccc(N2C(=O)C3CC(c4ccccc4)=C4C5C=CC(C6C(=O)N(c7ccc(C)cc7C)C(=O)C56)C4C3C2=O)c(C)c1 (stereo not drawn)	84.8*	-8.7	13.3	0.2	1.4	0.9
CCOC(=O)N1CCN(C(=O)c2c(-c3ccccc3)noc2C)CC1	19.4	7.1	40.2	0.8	9.1	0.6
CN1CCc2nc(SCC(=O)Nc3ccc(F)cc3)c(C#N)cc2C1	75.0*	3.3	89.5*	0.3	-1.4	0.1
O=C(CCn1nnc2ccccc21)Nc1nnc(COc2ccccc2F)s1	10.4	4.9	32.2	0.9	3.5	0.7
OCCN(CCO)CC(O)Cn1c2ccccc2c2ccccc21 (stereo not drawn)	-2.6	-2.1	-2.4	1	-8.1	1
COCCN1C(=O)c2ccccc2C(C(=O)Nc2ccc3c(c2)OCCO3)C1c1ccc(F)cc1 (stereo not drawn)	1.8	-8.1	-2.9	1	14.2	1
Nc1ccccc1SCC(=O)Nc1ccc(N2CCOCC2)cc1	23.3	-3.8	2.6	0.8	2.4	1
Cc1onc(-c2ccccc2)c1C(=O)Nc1nc2c(s1)C(=O)CC(C)(C)C2	54.3*	-11.0	5.2	0.5	15.0	0.9
Cc1ccc(Sc2oc(/C=N/n3cnnc3)cc2Br)cc1	16.1	0.7	99.8*	0.8	44.3*	0
COCc1cc(C)nc(N)c1C#N	-8.8	-8.4	-25.1	1.1	11.6	1.3
CCOC(=O)C1CCCCN1Cc1ccc(F)c(Br)c1 (stereo not drawn)	45.9	25.5	81.8*	0.5	0.5	0.2
COc1ccc(CN2CCN(C(=O)c3ccco3)CC2)cc1	-16.7	0.5	12.9	1.2	7.9	0.9
CCc1ccc2[nH]c(=O)c(CN(Cc3ccccc3OC)C(=O)Nc3ccccc3OC)cc2c1	93.4*	1.1	-28.4	0.1	45.1*	1.3
O=C(NC1CCCCC1)N1CCN(C(c2ccccc2)c2ccccc2)CC1	46.6	-1.7	-0.3	0.5	15.7	1
CCN(CC)S(=O)(=O)c1cc(Br)ccc1OC	-149.0	0.3	97.5*	2.5*	3.6	0
c1csc(-c2nn3c(Cn4cnc5ccccc54)nnc3s2)c1	18.2	1.8	58.3*	0.8	5.2	0.4
COCCn1nnnc1C(c1cc(OC)ccc1OC)N1CCc2ccccc2C1 (stereo not drawn)	29.4	-1.6	59.2*	0.7	6.7	0.4
